From PubChem BioAssay

The molecules below were run against Albumin (Bos taurus) (UniProt P02769) (assay: compounds binding labelled BSA control protein – biochemical, small-molecule microarray, Alexa647 label, 635/667 nm fluorescence, artefact control for SMM control protein annotation, profiling panel (AID 1118;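 further: score merges 667 nm emission intensity and signal-to-noise per printed compound spot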)). Details: BSA-A647 binding, fluorescence 635 nm, higher = more signal.
Sequence of Albumin (Bos taurus) (P02769 whole entry, looked up): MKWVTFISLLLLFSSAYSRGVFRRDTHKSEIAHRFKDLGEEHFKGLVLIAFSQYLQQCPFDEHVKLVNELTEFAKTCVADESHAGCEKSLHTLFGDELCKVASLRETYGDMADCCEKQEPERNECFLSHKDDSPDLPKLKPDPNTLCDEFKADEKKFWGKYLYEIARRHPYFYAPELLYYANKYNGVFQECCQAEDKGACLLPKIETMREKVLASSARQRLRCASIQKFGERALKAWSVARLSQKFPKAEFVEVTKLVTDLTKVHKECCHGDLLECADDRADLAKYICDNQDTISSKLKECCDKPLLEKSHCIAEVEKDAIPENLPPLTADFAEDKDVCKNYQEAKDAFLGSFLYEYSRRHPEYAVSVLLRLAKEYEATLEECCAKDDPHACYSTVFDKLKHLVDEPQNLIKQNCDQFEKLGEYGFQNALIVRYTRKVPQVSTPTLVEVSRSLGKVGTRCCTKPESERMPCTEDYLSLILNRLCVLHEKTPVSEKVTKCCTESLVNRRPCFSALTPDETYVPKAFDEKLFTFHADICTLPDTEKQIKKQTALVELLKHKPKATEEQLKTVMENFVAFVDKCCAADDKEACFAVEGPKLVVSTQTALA

| Compound | composite z-score |
| --- | --- |
| CN1CCC(CCCO)=CC1C1CC1 (stereo unspecified) | -0.958 |
| NC(=O)NCC#Cc1ccc2c(c1)[C@]1(C(=O)N2)[C@H](C(=O)N2CCCCCCC2)[C@H]2C(=O)O[C@H](c3ccccc3)[C@H](c3ccccc3)N2[C@@H]1c1ccccc1OCCO | 0.408 |
| C=CCC(OC(C)=O)[C@@H]1[C@@H](N(Cc2cc3ccccc3o2)C(=O)c2ccc(C)cc2)c2cc(OCCCO)ccc2N1C(=O)c1ccc2ccccc2n1 (stereo partly specified) | 0.659 |
| CO[C@H]1COC(=O)[C@H](C)COC(=O)[C@H](Cc2ccccc2)NC(=O)CC=C[C@H]1C | -1.16 |
| C=CC[C@@]12N=C(c3ccc(OCCCO)cc3)O[C@@H]1c1ccccc1CN(Cc1ccccc1)C2=O | 0.127 |
| CCCC[C@@H]1C[C@H]1[C@@H](NC(=O)c1cccs1)c1ccc(Cl)cc1 | 0.804 |
| CO[C@H]1COC(=O)[C@H](CCSC)NC(=O)CC=C[C@@H](C)COC(=O)[C@@H](OCc2ccccc2)C=C[C@@H]1C | -1.35 |
| O=C1c2ccccc2[C@@]2(Cc3ccccc3N(CC(F)(F)F)C2=O)[C@H](c2ccc(CO)cc2)N1C1CCCCC1 | -0.976 |
| CC(C)(C)OC(=O)CC[C@@]1(C(=O)NCc2ccccc2)N=C(c2ccc(OCCCO)cc2)O[C@@H]1c1ccccc1 | 0.974 |
| CC[C@H]1C2=C3C(CC[C@H]4C(OC)OC[C@](C)([C@@H]34)N(C(=O)OC(C)(C)C)C2)C(CO)C1CO (stereo partly specified) | 1.05 |
| CO[C@]12C=C(Br)[C@@H](C[C@@H]1c1ccccc1)[C@@]1(CO1)C2=O | 0.139 |
| COCCOC(=O)N1C(=O)[C@@]2(c3cc(C#CC4=CCCCC4)ccc31)[C@H](C(=O)NC[C@H](O)c1ccccc1)[C@H]1C(=O)O[C@H](c3ccccc3)[C@H](c3ccccc3)N1[C@@H]2c1ccc(OCCO)cc1 | 0.723 |
| C=C(CCCC)/C(=C/C[C@@H](OC(=O)c1ccncc1)c1cccc(OCCO)c1)c1cc(C(=O)OC)ccc1OC | 0.6 |
| COCCOC(=O)N1C(=O)[C@@]2(c3cc(C#CCC(C(=O)OC)C(=O)OC)ccc31)[C@H](C(=O)N1CCN(c3ncccn3)CC1)[C@H]1C(=O)O[C@H](c3ccccc3)[C@H](c3ccccc3)N1[C@@H]2c1ccc(O)cc1 | 0.752 |
| Cc1ccc(N2C(=O)c3ccccc3[C@](C)(C(=O)O)[C@@H]2c2ccc(CO)cc2)nc1 | -1.29 |
| CN(C)CCCC[C@@H]1NC(=O)[C@@H]2C[C@H](C(=O)NCCCCCNC(=O)CS)[C@H](c3ccc(O)cc3)N2C1=O | 0.885 |
| C=CCC(OC(C)=O)[C@@H]1[C@@H](N(Cc2ccc(-c3cccc(C(F)(F)F)c3)o2)C(=O)Cc2ccc(F)cc2)c2cc(OCCCO)ccc2N1C(=O)c1ccc(-c2ccccc2)cc1 (stereo partly specified) | -0.701 |
| C=CC[C@]1(C(=O)NCC(O)CO)N=C(c2ccc(OCCCO)cc2)O[C@H]1c1ccccc1 (stereo partly specified) | 0.704 |

| Compound | composite z-score |
| --- | --- |
| CCOC(=O)C1=CC[C@@H](c2ccccc2)N(S(=O)(=O)c2ccc(C)cc2)[C@H]1C | 0.972 |
| O=C1O[C@H](c2ccccc2)[C@H](c2ccccc2)N2[C@H]1[C@@H](C(=O)NC[C@H](O)c1ccccc1)[C@]1(C(=O)Nc3ccc(C#CC4=CCCCC4)cc31)[C@H]2c1ccc(OCCO)cc1 | 0.534 |
| COC(=O)Cn1c(C(=O)N2CCCC2)cc2c1C[C@H]1CN(C(=O)c3ccccc3)[C@@](Cc3ccc(OC)cc3)(C(=O)OC)[C@@H]21 | 0.92 |
| COC(=O)C1=CC(c2ccc(CO)cc2)=CC(c2cccs2)N(Cc2cccc(OC(F)(F)F)c2)C=C1C(=O)OC (stereo unspecified) | 1.09 |
| O=C/C=C/c1ccccc1Cl | 0.95 |
| CCOC(=O)C[C@H]1[C@H](OC(=O)c2ccccc2-c2ccccc2)[C@@H](NC(=O)C2CCCCC2)c2cc(OCCCO)ccc2N1C(=O)c1ccccc1 | 0.576 |
| CC1=C([C@H](O)CCc2ccccc2)[C@H](CO)[C@@H]2C(=O)N(Cc3ccccc3)C(=O)[C@@H]2C1 | 0.427 |
| C#CCCCON=C1C[C@@H](O)[C@@H](O)[C@@H]2[C@@H]3C(=O)N(Cc4ccc5c(c4)OCO5)C(=O)[C@@H]3CC[C@H]12 | 0.86 |
| CC(C)CNC(=O)[C@@]1(C)c2ccccc2C(=O)N(Cc2ccc(OC(F)(F)F)cc2)[C@H]1c1ccc(CO)cc1 | -0.2 |
| CCCC=C(CCC)[C@@H](NC(=O)c1ccccc1)c1ccccc1 | -0.399 |
| CO[C@H]1O[C@H](CO)[C@@H](OC(=O)Nc2ccccc2)[C@H](OC(=O)Nc2ccc3c(c2)OCO3)[C@@H]1OC(=O)Nc1ccc2c(c1)OCO2 | 0.536 |
| O=C(NCC(F)(F)F)[C@@H]1c2ccccc2C(=O)N(Cc2ccccc2Cl)[C@H]1c1ccc(CO)cc1 | -0.288 |
| CCN1C(C)=C(C(=O)OC)[C@@H](c2ccccc2)N2C(=O)[C@](O)(C(=O)OC)[C@@H](c3ccccc3)C(C(=O)c3ccccc3)=C12 | 0.325 |
| CC(=O)NCCCC[C@@H]1NC(=O)[C@H]2C[C@@H](C(=O)NCCCCCCN(C)C)[C@@H](c3cccc(OCCO)c3)N2C1=O | -1.13 |
| CCC(=O)[C@]12O[C@@]3([C@@H]4C(=O)OCC[C@@H]41)N(Cc1ccccc1)C(C)=C(C(=O)OC)[C@@H](c1ccccc1)N3C2=O | 0.226 |
| CCCCCCc1nc(-c2cc(C)c(OC)c(C)c2)cc2c1[Si](C(C)C)(C(C)C)O[C@H]2c1ccccc1 | -0.0154 |
| O=C1C2C=CC(C(O)C(c3ccccc3)c3ccccc3)N(Nc3ccc([N+](=O)[O-])cc3)C2C(=O)N1c1ccccc1 (stereo unspecified) | 0.751 |
| CC(=O)NCCCC[C@@H]1NC(=O)[C@@H]2C[C@H](C(=O)NCCCCCNC(=O)CS)[C@H](c3ccc(O)cc3)N2C1=O | -0.0591 |
